{"source": "paper PMC12136788", "binders": {"B1": {"name": "chr3:10015032:10015033:+_ENSMUSG00000027533_ENSMUST00000029046|mus_mus|mus_mus_mus_hu_True|1_28 (ssRNA)", "RNA": "GGGAGUUCUACAGUCCGACGAUCGUUUUUACCAUCACAAGUGAUGAUACAAUCUGGCUUGGCCAUUGCGCCCAUUUUUCGCAAAGCUAUUCCCACUCCUAGCUCCUUCAUGUACUCAUCAAAGCCUUUGCUGUCCAUCAGGCGCAACAGAGGAUUGAGCAUCA"}, "B2": {"name": "chr7:151048522:151048523:+_ENSG00000013374_ENST00000566856|hu_mus|hu_hu_hu_mus_True|18_78 (ssRNA)", "RNA": "GGGAGUUCUACAGUCCGACGAUCCUGUUUCUUAUUUAUUACGAUCUUGAUGUAAUUUUCUUGAAGUCCGAAAGUUUCAGCUAUUUGACACCUCAGGUCUCUACCAGUGACAUGCAAUCGGGUCUCCAACAAGCUUUUCUUAUCCAACAGAGGAUUGAGCAUCA"}, "B3": {"name": "chr19:7991675:7991676:-_ENSG00000104980_ENST00000595831|hu_hu|motif|central (ssRNA)", "RNA": "GGGAGUUCUACAGUCCGACGAUCCCAAAUCUCAGGCUUAUGCACAAGAUGGAAGAGCACUGUUAAAAUUAAAAAAUGGACCGGAAGUGGCUUGGCUGACGUGGCUAGCGGGCCACUGAGCCGCGGGUCCCGGGUCCCACCCUGCAACAGAGGAUUGAGCAUCA"}, "B4": {"name": "chr9:100883651:100883652:-_ENSG00000106789_ENST00000375077|hu_mus|FALSE|FALSE (ssRNA)", "RNA": "GGGAGUUCUACAGUCCGACGAUCUCCCAAGGCAAGAAGGAAGGAGCCGAGGGCGGCUUUGCUGCUUGGGUGGUCACUGUGUCAGGGGGCAGUGUUGCUCCAUUAGCCCAAGAACAUAAAAACAUAAUCUUAAAAAAAUAUGACCAACAGAGGAUUGAGCAUCA"}, "B5": {"name": "chr7:54825262:54825263:-_ENSG00000132432_ENST00000352861|hu_hu|motif|central (ssRNA)", "RNA": "GGGAGUUCUACAGUCCGACGAUCCCGACUUGGCUCAACAAACUGCAUUACCUGAUCCAUGACUGCCUACCCAACCGACACCGGAAAUGCCAGGGACACGUAGCACUGGAGCUUGCUGAUGGAGGCCCACCGGAACCGGAAUCCCAACAGAGGAUUGAGCAUCA"}, "B6": {"name": "chr11:46405157:46405158:+_ENSG00000110492_ENST00000395566|hu_hu|hu_hu_hu_mus_False|1_98 (ssRNA)", "RNA": "GGGAGUUCUACAGUCCGACGAUCCCCUCCCCACUUUGGCUGGGGAGUGUGGGCGUGAGAGGACAGGCGUGAUUGACAGAGCUGACAGGAAGACAAAAGGCACUGGUGGGUUAUAUCUUGGGCCUGUGGGAGAGGAGGCGUGGGCAACAGAGGAUUGAGCAUCA"}, "B7": {"name": "193332725_193333477_540_CDS_ENSG00000198836_ENST00000392438|human|control|control (ssRNA)", "RNA": "GGGAGUUCUACAGUCCGACGAUCCCACUGAUCAAAAGUCUUUUUGGCUGUGUAGCCACCCCCAACAGCCGAUCCUAGUAUGAGAUAGCGAAGUUUUAAGAGUCUCGUAGCUAAUCUUGCUGGCCAAAAAUUCCUGCGAGGCUGCAACAGAGGAUUGAGCAUCA"}, "B8": {"name": "chr19:7991675:7991676:-_ENSG00000104980_ENST00000595831|hu_hu|FALSE|FALSE (ssRNA)", "RNA": "B3 RNA with G82U, G83A"}, "B9": {"name": "chr1:129704038:129704039:+_ENSMUSG00000026349_ENSMUST00000027587|mus_mus|FALSE|FALSE (ssRNA)", "RNA": "GGGAGUUCUACAGUCCGACGAUCAGGCCAAAGCUGCCCUCCAAGUGUCGGUUGGCCUGCAUUAAUUACAGCUGUGCCUGCACACUUGUCUCAACAUCAAGUACUGAGGGAAAACGGGAAUGCACUCUGCCUCUGGUCAGUACACAACAGAGGAUUGAGCAUCA"}, "B10": {"name": "chr10:110404880:110404881:-_ENSMUSG00000035798_ENSMUST00000041723|mus_hu|motif|central (ssRNA)", "RNA": "GGGAGUUCUACAGUCCGACGAUCGUUUUUGUGAUACUUGUCACCAAGGUUAACUGAAACAUUGAAUGUUAAAAGCAAUCGGGUUGGAUCCACACUAUGUGUUCUAUAUGCUGCCCACAUUAAAGGCGUCAUUCCAUUCUGAUCCAACAGAGGAUUGAGCAUCA"}, "B11": {"name": "23688267_23688387_1410_3pUTR_ENSMUSG00000048439_ENSMUST00000049887|mouse|control|control (ssRNA)", "RNA": "GGGAGUUCUACAGUCCGACGAUCUGAAUUUGUGGUGUUCUGCUGCUCAGCUUCCCAGACUGUAGGCAUGCAGGACAUGCCUGGCUAAGGCAUUCUUUCUGUAUUUAAACCUGACCUUUAUACAGUCAGAAGCUCGACCGGUGGCAACAGAGGAUUGAGCAUCA"}, "B12": {"name": "chr2:228221723:228221724:+_ENSG00000168958_ENST00000354503|hu_mus|FALSE|FALSE (ssRNA)", "RNA": "GGGAGUUCUACAGUCCGACGAUCGACCAUUUCUCUUUUAGCACGCUCUUUAUUCUCCUCUUCCAGAAGUUGGAGACGUCUAUUUAAUUUGAUUAUCUGACGUCUUAAUGAAGCUGCAUCUACCACAGUCAUGUCAUCUGAAGCCAACAGAGGAUUGAGCAUCA"}, "B13": {"name": "60766941_60767061_3855_CDS_ENSG00000011028_ENST00000303375|human|control|control (ssRNA)", "RNA": "GGGAGUUCUACAGUCCGACGAUCGAAGGCCUGGGUGUAGGGGUCGGGCACGUAGGCCAGGCUGGCAUUGCGGCUCUCACACAGCAGGAGGGCAUCGUGCCAGCGCAGCGGCUUCUGAAGCAGCCGGAAGGUGCCGUUGAGGUACAACAGAGGAUUGAGCAUCA"}, "B14": {"name": "chr3:196311055:196311056:+_ENSG00000174013_ENST00000440469|hu_hu|FALSE|FALSE (ssRNA)", "RNA": "GGGAGUUCUACAGUCCGACGAUCGACCUUUGGAAGUCCUCUAAAAGCAACCCCCAGGAACUCAUAUCCACGUUCAAAAGCUAAAGUCUUAUCUUCCAUGUCCAAGAUGACUCGAAUUCUUUCUCCUAUCUGAUAUUUUGGUGCCAACAGAGGAUUGAGCAUCA"}}, "note": "Numbering of substitutions follows the chain as printed. The full ranking holds about 24,000 sequences; the median of “enrichment r” is about 0.99, and the highest 2% start at about 3.7. This is one part of a sample in which the highest values are shown more often than they occur.", "data": [{"molecular_target": "T1, UNK ZnF1-3 (human, UniProt Q9C0B0 31-174)", "T1 sequence": "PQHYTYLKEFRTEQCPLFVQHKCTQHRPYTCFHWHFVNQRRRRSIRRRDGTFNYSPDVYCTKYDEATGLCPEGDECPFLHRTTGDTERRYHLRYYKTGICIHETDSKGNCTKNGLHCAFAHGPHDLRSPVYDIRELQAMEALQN", "assay": "nsRBNS (natural sequence RNA bind-n-seq); RBNS binding buffer (assumed for nsRBNS): 25 mM Tris pH 7.5, 150 mM KCl, 3 mM MgCl2, 0.01% Triton X-100, 500 ug/ml BSA, 20 U/ml SUPERase-In, 4 C; UNK is unkempt and MSI1 is Musashi-1; names of the RNAs are library labels; protein concentration not given here; high values mean tight binding", "units": {"binding signal": "enrichment R"}, "values": [{"binder": "B1", "binding signal": 0.662}, {"binder": "B2", "binding signal": 0.639}, {"binder": "B3", "binding signal": 3.81}, {"binder": "B4", "binding signal": 2.88}, {"binder": "B5", "binding signal": 1.13}, {"binder": "B6", "binding signal": 2.22}, {"binder": "B7", "binding signal": 1.11}, {"binder": "B8", "binding signal": 4.68}, {"binder": "B9", "binding signal": 0.746}, {"binder": "B10", "binding signal": 0.601}, {"binder": "B11", "binding signal": 0.457}, {"binder": "B12", "binding signal": 0.795}, {"binder": "B13", "binding signal": 0.939}, {"binder": "B14", "binding signal": 1.13}]}]}
